Source: PubChem BioAssay
Compounds with a hit are over-represented: about 2.7% of the library has one in this group of screens.
ALOX12 inh = ALOX12 (human) lipoxygenase inhibition. Potency, µM (series often up to 108 µM), without a hit: at the top dose activity change, negative = inhibition, usual class: inhibitors. actives 1.1% (n = 580,000). purified 12hLO, xylenol orange hydroperoxide absorbance. P18054; also: % is scaled to controls: 0 for no effect and ±100 for the full control effect
Target sequence (P18054 whole entry, looked up): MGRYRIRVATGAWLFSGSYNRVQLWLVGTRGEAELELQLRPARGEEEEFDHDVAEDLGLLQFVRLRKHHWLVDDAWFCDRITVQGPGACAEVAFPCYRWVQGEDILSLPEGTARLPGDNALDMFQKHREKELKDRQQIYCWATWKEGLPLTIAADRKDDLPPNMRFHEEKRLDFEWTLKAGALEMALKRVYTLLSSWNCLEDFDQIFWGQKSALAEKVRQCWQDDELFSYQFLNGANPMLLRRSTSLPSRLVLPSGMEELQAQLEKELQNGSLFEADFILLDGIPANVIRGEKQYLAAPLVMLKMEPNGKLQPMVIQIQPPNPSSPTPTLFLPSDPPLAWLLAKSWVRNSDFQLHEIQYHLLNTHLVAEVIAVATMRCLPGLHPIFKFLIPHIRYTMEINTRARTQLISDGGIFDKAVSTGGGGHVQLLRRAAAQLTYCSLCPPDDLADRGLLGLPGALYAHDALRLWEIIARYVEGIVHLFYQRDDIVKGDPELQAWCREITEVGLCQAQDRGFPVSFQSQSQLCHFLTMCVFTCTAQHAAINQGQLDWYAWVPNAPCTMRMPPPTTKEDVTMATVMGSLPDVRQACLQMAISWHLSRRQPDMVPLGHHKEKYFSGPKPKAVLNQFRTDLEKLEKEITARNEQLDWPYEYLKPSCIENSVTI
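Purified human 12hLO at 150 nM in 25 mM Hepes, 0.01% Triton X-100, pH 7.0, preincubated 15 min at room temperature with compound. Reaction started with 40 uM arachidonic acid, 30 min at room temperature. Hydroperoxide measured by Fe-xylenol orange, 573/405 nm absorbance ratio.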
TGFb inhibitor = inhibitors of TGF-b signaling. HepG2 CAGA-GFP TGF-b/SMAD3 reporter, GFP fluorescence, 18 h; TGF-beta stimulated, 500 pg/mL final. Potency, µM (highest dose often 46.1 µM), for the others: top-dose activity, negative = inhibition, most hits filed as inhibitors. actives 1.2% (n = 410,000). AID 588855; also: % is scaled to controls: 0 for no effect and ±100 for the full control effect; nearly all actives have a fitted effect of over 65% in size
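Inhibition of TGF-beta-driven CAGA-GFP reporter expression in HEPG2 cells is measured by cellular GFP fluorescence after 18 h stimulation with 500 pg/mL recombinant TGF-beta in 1% FBS medium at 37 degrees C.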
ATXN viability = viability counter-screen for ATXN expression inhibitors; S2 cells (HEK-293 line with an ATXN2-luciferase reporter) viability, CellTiter-Fluor protease fluorescence, 24 h; Potency, µM (highest dose often 56.7 µM), usual class: cytotoxic; actives 0.49% (n = 400,000); AID 651635; also: nearly all actives have a fitted effect of over 40% in size
ATXN2 expr inh = ATXN2 expression inhibition | HEK-293 ATXN2-luciferase reporter, luminescence, 24 h | actives 0.72% (n = 360,000) | Potency, µM (titrated, usually from 57 µM), inactives show at the highest dose activity change, negative = inhibition, actives largely listed as inhibitors; also: % is scaled to controls: 0 for no effect and ±100 for the full control effect; nearly all actives have a fitted effect of over 55% in size
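ATXN2-luciferase reporter cells (luciferase flanked by upstream and downstream ATXN2 gene portions) were treated 24 h at 37 °C with compounds at up to 57 uM. SteadyGlo luminescence gave expression; GF-AFC fluorescence gave viability.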
HepG2 tox-1 = HepG2 cytotoxicity, counter-screen for TGF-b inhibitors | HepG2 CAGA-GFP viability, ATP luminescence, 18 h | Potency, µM (series often up to 46.1 µM), inactives show at the highest dose activity change, negative = cytotoxicity, most hits filed as cytotoxic | AID 588856 | actives 0.76% (n = 410,000)
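HepG2 CAGA-GFP cells (1000/well, DMEM with 1% FBS) received compound, then TGF-beta at 500 pg/mL final, and were incubated 18 hours at 37 degrees C. Viability was read by CellTiter-Glo luminescence. Media-only wells were set as complete cell-killing and DMSO as no toxicity.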
TGFb CAGA inh = TGF-b pathway inhibition, cherry-pick retest. shares compounds with TGFb inhibitor. HepG2 CAGA-GFP TGF-b reporter, GFP fluorescence, 18 h; cells stimulated with TGF-beta, 500 pg/mL. Potency, µM (titrated, usually from 46.1 µM), inactives show top-dose activity, negative = inhibition, hits mostly inhibitors. actives 63% (n = 1,600). AID 720534; also: % is scaled to controls: 0 for no effect and ±100 for the full control effect; nearly all actives have a fitted effect of over 65% in size
HepG2 tox-2 = counter-screen for TGF-b inhibitors: cytotoxicity in HepG2 cells; shares compounds with TGFb inhibitor; HepG2 CAGA-GFP viability, ATP luminescence, 18 h; cells stimulated with TGF-beta, 500 pg/mL; Potency, µM (series often up to 46.1 µM), for inactives: top-dose activity, negative = cytotoxicity, most hits filed as inhibitors; actives 27% (n = 1,600); AID 720535; also: % is scaled to controls: 0 for no effect and ±100 for the full control effect; nearly all actives have a fitted effect of over 70% in size
CCL64 TGFb inh = orthogonal confirmation of TGF-b inhibitors in CCL64 cells. CCL64 CAGA-GFP reporter, TGF-b stimulated, GFP fluorescence, 18 h. shares compounds with TGFb inhibitor. actives 41% (n = 1,600). Potency, µM (series often up to 46.1 µM), for inactives: top-dose activity, negative = inhibition, most hits filed as inhibitors; also: nearly all actives have a fitted effect of over 65% in size
COP TGFb inh = blocks TGF-b signaling in HepG2 COP reporter; shares compounds with TGFb inhibitor; HepG2 COP-GFP TGF-b reporter, GFP fluorescence, 18 h; cells stimulated by added recombinant TGF-beta; Potency, µM (highest dose often 46.1 µM), inactives show top-dose activity, negative = inhibition, hits mostly inhibitors; actives 3% (n = 1,600); AID 720537; also: nearly all actives have a fitted effect of over 70% in size
* = called active by the depositor; i = inactive; ? = inconclusive; · = not tested or not shown. Calls follow the shape of the dose curve; as a rule, active = well fitted curve in the direction sought with a large enough effect; inconclusive = small, poorly fitted or top-dose-only effect, or another doubt; inactive = no such curve, though single readings can be large; an effect the other way counts as inactive or inconclusive. Potency is read from the fitted curve at half-maximal effect.

SMILES	ALOX12 inh	TGFb inhibitor	ATXN viability	ATXN2 expr inh	HepG2 tox-1	TGFb CAGA inh	HepG2 tox-2	CCL64 TGFb inh	COP TGFb inh
CC(C)c1ccc(NC(=O)NCC(O)c2ccc(F)c(F)c2)cc1 (centres undefined)	11%	·	·	·	·	·	·	·	·
Nc1nc(-c2ccc(F)cc2)cs1	-10%	-20%	i	45%	-3%	·	·	·	·
O=C1CS(=O)(=O)N(Cc2ccccc2F)c2ccc(Br)cc21	?	13µM*	i	4%	-24%	?	?	?	38%
CN(CCC#N)C(=O)COC(=O)c1c2c(nc3ccccc13)/C(=C\c1ccco1)CC2	-28%	2%	·	26%	1%	·	·	·	·
Cc1ccc(C2CC(c3ccc(Cl)cc3)=NNC2=O)cc1 (centres undefined)	-16%	1%	i	-7%	6%	·	·	·	·
COc1ccc(N(CC(=O)Nc2ccccc2C(=O)N2CCCCCC2)S(C)(=O)=O)c(OC)c1	42%	·	·	·	·	·	·	·	·
O=C1C(NS(=O)(=O)c2cccs2)=C(N2CCN(Cc3ccccc3)CC2)C(=O)c2ccccc21	-15%	8.9µM*	i	·	10µM*	?	-24%	-10%	16%
Cc1cc(C)c2c(c1)cc(C)c1nnc(SCC(=O)Nc3ccc(S(=O)(=O)N4CCCCC4)cc3)n12	-18%	?	i	12%	13%	18µM*	-12%	-22%	0%
CSCCC(NC(=O)C1CCC(C)CC1)C(=O)Nc1ccc2c(c1)OCO2 (centres undefined)	-22%	·	·	·	·	·	·	·	·
Cc1ccc(NS(=O)(=O)c2cc(Br)cc3c2N(C(=O)C2CC2)CC3)cc1C	-12%	?	·	·	-17%	·	·	·	·
COc1ccc(-c2ccc(CCC(=O)O)n2Cc2ccco2)cc1	?	7%	i	-14%	-18%	·	·	·	·
CN(C(=O)/C=C/c1ccc([N+](=O)[O-])s1)c1ccccc1	-14%	10µM*	·	?	11µM*	23µM*	?	21µM*	?
Cc1cc(Nc2ccccc2)nc(NCc2ccccc2)n1	?	10µM*	i	?	-55%	4%	?	15µM*	63%
CCCCNC(=O)c1cccc2cccnc12	7%	·	·	·	·	·	·	·	·
O=C(Nc1ccc(Cl)c(Cl)c1)Nc1ccc(N2CCCC2)c(S(=O)(=O)Nc2ccccc2Cl)c1	-6%	3.2µM*	?	?	-26%	4.6µM*	7.3µM*	0.58µM*	86%
ON=C1c2ccccc2-c2ccc(F)cc21	-6%	1.6µM*	i	11%	-16%	9.2µM*	?	-24%	55%
Cc1ccccc1/C=C/C(=O)c1ccc([N+](=O)[O-])o1	0%	3.2µM*	13µM*	13µM*	-113%	3.3µM*	6.5µM*	4.1µM*	?
Cc1cccc(CNc2ccc(C(CC(N)=O)NC(=O)Cc3cccc4ccccc34)cc2[N+](=O)[O-])c1 (centres undefined)	-8%	?	?	-30%	-17%	?	?	1.6µM*	-25%
COc1ccc(-c2cc(-c3ccccc3O)[nH]n2)cc1	142%	10µM*	i	116%	-14%	?	?	?	44%
CC(C)C[C@H]1CN([C@@H](CC(C)C)CN2CCC[C@@H]2CN2C(=S)NC[C@@H]2Cc2ccc(O)cc2)C(=S)N1CCc1ccccc1	?	10µM*	?	?	-20%	13µM*	?	16µM*	54%
O=C(/C=C/c1ccco1)OCc1nnc(-c2ccccc2)o1	-29%	?	i	-29%	-21%	·	·	·	·
Cc1cscc1-c1ccc(C(=O)Nc2c(C)cccc2C)o1	?	14µM*	?	-28%	-25%	12µM*	-13%	-29%	17%
Cc1ccn2c(Cc3ccccc3)c(-c3ccccc3)nc2c1	?	-3%	i	36%	-19%	·	·	·	·
O=C(/C=C/c1ccc(O)c([N+](=O)[O-])c1)c1ccc2ccccc2c1	-12%	?	i	-19%	-19%	·	·	·	·
NC(=O)/C(=C/c1ccco1)NC(=O)/C=C/c1ccccc1	?	17%	?	-6%	8%	·	·	·	·
SMILES	ALOX12 inh	TGFb inhibitor	ATXN viability	ATXN2 expr inh	HepG2 tox-1	TGFb CAGA inh	HepG2 tox-2	CCL64 TGFb inh	COP TGFb inh
O=C(Nc1ccc(F)cc1)Nc1ccc(N2CCCC2)c(S(=O)(=O)Nc2ccccc2Cl)c1	-7%	4µM*	?	?	-4%	4.1µM*	7.3µM*	5.8µM*	109%
O=C(CCc1ncc(-c2ccc(F)cc2F)o1)Nc1ccccc1O	3%	·	·	·	·	·	·	·	·
CCOC(=O)c1c(C)[nH]c(C(=O)C(C)N(C)Cc2ccc(F)cc2)c1C (centres undefined)	-14%	·	·	·	·	·	·	·	·
CCc1ccc(NC(=O)COc2ccc(/C=C(/C#N)c3nc4ccccc4[nH]3)cc2OC)cc1	-23%	2.2µM*	·	4.5µM*	-82%	?	?	14%	0%
Cc1nc2cc(-c3cccc(F)c3)nn2c(C)c1CCC(=O)NC(C)c1ccc2c(c1)OCCO2 (centres undefined)	-7%	?	i	?	-18%	?	-29%	29µM*	11%
Cn1c(=O)c2c(ncn2CC(=O)c2ccc(O)cc2)n(C)c1=O	-22%	·	·	·	·	·	·	·	·
Clc1ccccc1Nc1nc(-c2ccncc2)nc2ccccc12	?	-10%	i	-35%	-55%	-14%	23µM*	?	52%
